Source: PubChem BioAssay (National Center for Advancing Translational Sciences (NCATS))
Rows were chosen to be rich in hits. Some 19% of all compounds tested hit in one or more screens of this group.
HT1080-NT tox: qHTS for induction of synthetic lethality in tumor cells producing 2HG: qHTS for the HT-1080-NT fibrosarcoma cell line | actives 1.6% (n = 360,000) | AID 686970, 2013 | HT-1080-NT fibrosarcoma viability, CellTiter-Glo ATP luminescence, 48 h | Potency, µM (doses to about 46.1 µM), without a hit: top-dose activity, negative = less viability, actives largely listed as cytotoxic;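 note: NT is the 2HG producing partner of a matched IDH1 knockdown line; potency is the fitted concentration of half-maximal effect; 0% = DMSO-treated cells and -100% = media-only wells without cells; nearly all actives have a fitted effect of over 55% in size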
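750 cells/well, RPMI + 5% FBS; 2 h settle, compound pin-transfer, 48 h at 37 degrees C. CellTiter-Glo 10 min RT, luminescence. Normalized to DMSO and media-only wells.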
IL1B secr inh: qHTS for Inhibitors of Inflammasome Signaling: IL-1-beta AlphaLISA Primary Screen. THP-1 LPS/ATP IL-1B secretion, AlphaLISA, 16 h; active compounds read low. activity change, % at 57.5 µM. actives 4.7% (n = 360,000). AID 743279, 2014; in the data active = activity change below about -50%; inconclusive = mostly about -30% to -49%
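Secreted IL-1B measured by AlphaLISA bead assay after 16 h compound exposure of THP-1 cells; compounds (final up to 57.5 uM) added 1 h before LPS (250 ng/mL) and ATP (1.25 mM) stimulation; lower signal means less secretion.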
DT40 TDP1 no CPT: qHTS for Inhibitors of human tyrosyl-DNA phosphodiesterase 1 (TDP1): qHTS in cells in absence of CPT; DT40 Tdp1-/- hTDP1 cells, no CPT, ATP luminescence, 48 h; Potency, µM (top dose mostly 46.2 µM), inactives show at the highest dose activity change, negative = growth inhibition, hits mostly inhibitors; actives 15% (n = 420,000); AID 686978, 2013; note: potency is the fitted concentration of half-maximal effect; nearly all actives have a fitted effect of over 55% in size
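Cells were dispensed at 400 per well, compounds added by pin tool, plates incubated ≥48 hr at 37 °C, then CellTiter-Glo added for 30 min at room temperature before luminescence reading. Line: DT40 Tdp1-/- complemented with hTDP1; camptothecin omitted.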
HT1080 IDH1KD tx: qHTS for induction of synthetic lethality in tumor cells producing 2HG: qHTS for the HT-1080-IDH1KD cell line. HT-1080 IDH1 knockdown viability, ATP luminescence, 48 h. Potency, µM (top dose mostly 46.1 µM), for the others: at the top dose activity, negative = toxicity, most hits filed as cytotoxic. actives 2% (n = 360,000);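 note: potency is the fitted concentration of half-maximal effect; 0% = DMSO wells and -100% = cell-free medium wells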
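CellTiter-Glo luminescence after 48 h compound exposure at 37 degrees C of IDH1-knockdown HT-1080 cells in 5% FBS RPMI. %Activity scaled between DMSO wells and cell-free media wells, with curves fitted and assigned curve classes.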
DT40 TDP1 CPT: qHTS for Inhibitors of human tyrosyl-DNA phosphodiesterase 1 (TDP1): qHTS in cells in presence of CPT; chicken DT40 Tdp1-/-;hTDP1 cells + 20 nM CPT, ATP luminescence, 48 h; Potency, µM (doses to about 46.2 µM), for the others: at the top dose activity change, negative = growth inhibition, hits mostly inhibitors; actives 12% (n = 420,000); AID 686979, 2013; note: potency is the fitted concentration of half-maximal effect; nearly all actives have a fitted effect of over 55% in size
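Chicken DT40 Tdp1-/- cells stably complemented with human TDP1 were seeded at 400 cells/well in medium containing 20 nM camptothecin, exposed to pin-transferred compounds, and grown at 37 °C for at least 48 hr. Viability was read as ATP luminescence.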
ELG1 repair inh: qHTS screen for small molecules that inhibit ELG1-dependent DNA repair in human embryonic kidney (HEK293T) cells expressing luciferase-tagged ELG1. actives 2.3% (n = 330,000). Potency, µM (doses to about 46.1 µM), for inactives: top-dose activity change, negative = inhibition, usual class: inhibitors. AID 504467, 2011. HEK293T ELG1-luciferase reporter, luminescence, 16 h; DNA damage induced by 5-fluorouridine; note: potency is the fitted concentration of half-maximal effect; nearly all actives have a fitted effect of over 55% in size
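In this reporter screen, reduction of luminescence relative to DMSO vehicle indicated activity. Compounds and 5-fluorouridine were added together to 2,000 cells per well, incubated for 16 hr at 37 °C, then developed with ONE-Glo.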
Starred values were filed as active, the others as inactive; ? = inconclusive; · = no result given. Unless noted, calls come from the whole dose curve; as a rule, active = well fitted curve in the direction sought with a large enough effect; inconclusive = small, poorly fitted or top-dose-only effect, or another doubt; inactive = no such curve, though single readings can be large; an effect the other way counts as inactive or inconclusive. Unless noted, % is set by controls: 0 for no effect and ±100 for the full control effect.

SMILES | HT1080-NT tox | IL1B secr inh | DT40 TDP1 no CPT | HT1080 IDH1KD tx | DT40 TDP1 CPT | ELG1 repair inh
CC1=NN(C(N)=S)C(=O)C1N=Nc1cccc([N+](=O)[O-])c1 (stereo unspecified) | 15% | 28 | -13% | 23% | ? | ?
Cc1nc(-c2ccc(S(=O)(=O)N3CCN(c4cc(Cl)ccc4C)CC3)cc2)co1 | · | · | -25% | · | -23% | ·
CC(C)OCCCNC(=O)CN1C(=O)CSc2ccc(S(=O)(=O)N3CCCCC3)cc21 | 0% | -12 | ? | -2% | 0% | 7%
COc1ccc(-c2csc(C(C)(O)c3ccc(F)c(F)c3)n2)cc1 (stereo unspecified) | ? | 22 | ? | ? | ? | ·
O=C(NCc1ccccc1)c1[nH]c(C(F)(F)F)nc1-c1ccccc1 | 0% | 6 | -11% | 0% | -8% | ·
Cc1cc(Nc2cccc(Cl)c2C)n2nc(Cc3ccccc3)nc2n1 | · | · | -30% | · | ? | ·
CC(=O)N1CCN(C(=O)c2cc(S(=O)(=O)N3CCN(c4ccccc4)CC3)ccc2Cl)CC1 | 9% | 23 | 10µM* | 7% | ? | 0%
CCOc1ccc(C(=O)NC(=S)Nc2ccc(NC(=O)c3ccco3)c(C)c2)cc1[N+](=O)[O-] | 17% | -8 | -5% | 0% | -14% | 3%
CC(C)(C)c1ccc(C(=O)N2CCN(C(=O)C3CCCCC3)CC2)cc1 | 5% | -10 | ? | 7% | 15µM* | 5%
CC1(C)Cc2ccccc2-c2nc(NCCCO)[nH]c(=O)c21 | -19% | 11 | -4% | 3% | 0% | 2%
COCCCNC(=O)CN1C(=O)COc2ccc(S(=O)(=O)N3CCCC3)cc21 | · | · | 6% | · | 2% | ·
CNCCCC1c2ccccc2C=Cc2ccccc21 | 18µM* | 0 | 23µM* | 23µM* | ? | -19%
CCOC(=O)c1sc(NC(=O)CN2C(=O)NC3(CC(C)CC(C)(C)C3)C2=O)cc1C (stereo unspecified) | ? | -30 | 18µM* | ? | ? | 0%
COc1ccc(N(C)S(=O)(=O)c2cccc(C(=O)Nc3cccc(C(=O)NC4CC4)c3)c2)cc1 | -6% | -7 | 16µM* | -14% | 15µM* | 21µM*
CCOc1ccc(NC(=O)c2oc3ccccc3c2NC(=O)Cc2ccc(F)cc2)cc1 | · | · | ? | · | -6% | ·
Cc1ccc(-c2cc(C(F)(F)F)n3nc(C(=O)Nc4ccc(Cl)c(C(F)(F)F)c4)cc3n2)cc1 | · | · | 0% | · | -8% | ·
Cc1c(CCNC(=O)c2ccc(Br)o2)sc2nc(-c3ccc(Cl)cc3)nn12 | · | · | 23µM* | · | 18µM* | ·
O=Cc1cccc(Oc2ccc([N+](=O)[O-])cc2[N+](=O)[O-])c1 | ? | 62 | 7.3µM* | ? | ? | -6%
COc1ccccc1CNC(=O)c1cnc(SC)nc1C | · | · | 15µM* | · | 23µM* | ·
O=C(NC12CC3CC(CC(C3)C1)C2)c1cc2nc(-c3ccco3)cc(C(F)(F)F)n2n1 | -17% | -15 | 26µM* | -11% | 21µM* | ?
CC(C)(Cc1nc2ccccc2[nH]1)c1nc2ccccc2[nH]1 | 1% | -6 | -3% | 0% | ? | ·
